hNpr1 antagonist: blocks ANP-stimulated signaling of human Npr1 receptor | P16066 | HEK293 hNpr1 GloSensor cGMP, ANP-stimulated luminescence | Potency, µM (top dose mostly 46.3 µM), for inactives: top-dose activity change, negative = inhibition, actives largely listed as inhibitors | 1.6% of 76,000 active | AID 1347048; calls by dose curve; further: on the % scale 0 is the no-effect control and ±100 the full control effect; nearly all actives have a fitted effect of over 60% in size
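Compound pre-incubated 30 min at room temperature on GloSensor-loaded HEK293 cells stably carrying hNpr1 and the pGS-40F cGMP biosensor. Stimulation uses hNppA at 0.1 nM final; luminescence is taken at baseline and 20 min post-agonist.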
HEK cytotox: kills HEK 293 cells. HEK 293 viability, ATP luminescence (CellTiter-Glo), 48-72 h. Potency, µM (titrated, usually from 115 µM), without a hit: top-dose activity change, negative = cytotoxicity, most hits filed as inhibitors. 6.6% of 94,000 active. AID 1345083; further: on the % scale 0 is the no-effect control and ±100 the full control effect; nearly all actives have a fitted effect of over 60% in size
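Pintool-delivered compounds were incubated with HEK 293 cells (250 cells/well) at 37 degree Celsius for 48 or 72 hr. ATP-dependent luminescence (CellTiter-Glo) then reported remaining viable cells.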
GPT2 inhibitor: blocks human glutamate pyruvate transaminase 2 | 0.25% of 100,000 active | Potency, µM (doses to about 57.7 µM), for the others: at the highest dose activity change, negative = inhibition, most hits filed as inhibitors | Recombinant GPT2, coupled pyruvate oxidase/HRP Amplex Red fluorescence; further: on the % scale 0 is the no-effect control and ±100 the full control effect; nearly all actives have a fitted effect of over 60% in size
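Fluorescence of coupled pyruvate oxidase/HRP/Amplex Red system (50uM Amplex, 30 min, dark) reports pyruvate formed by GPT2. Enzyme reaction: 10ng/uL GPT2, 2mM L-alanine, 250uM a-KG, 30 min room temperature, pH 7.5; 50uM AOA control.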
3T3 cytotox: kills NIH 3T3 cells; NIH 3T3 viability, CellTiter-Glo ATP luminescence, 48-72 h; Potency, µM (highest dose often 96.7 µM), for the others: at the top dose activity change, negative = cytotoxicity, usual class: inhibitors; 4.3% of 94,000 active; AID 1345082; further: on the % scale 0 is the no-effect control and ±100 the full control effect; nearly all actives have a fitted effect of over 55% in size
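Cells were seeded at 400 per well, treated with pin-transferred compound, and kept 48 or 72 hr at 37 °C before CellTiter-Glo addition and luminescence imaging of cellular ATP.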
FLuc inh-1: blocks purified firefly luciferase enzyme activity | P08659 | purified P. pyralis luciferase, luminescence, biochemical | Potency, µM (doses to about 115 µM), actives largely listed as inhibitors | 2.5% of 76,000 active | AID 1347043; further: on the % scale 0 is the no-effect control and ±100 the full control effect; nearly all actives have a fitted effect of over 65% in size
Target sequence (P08659 whole entry, looked up): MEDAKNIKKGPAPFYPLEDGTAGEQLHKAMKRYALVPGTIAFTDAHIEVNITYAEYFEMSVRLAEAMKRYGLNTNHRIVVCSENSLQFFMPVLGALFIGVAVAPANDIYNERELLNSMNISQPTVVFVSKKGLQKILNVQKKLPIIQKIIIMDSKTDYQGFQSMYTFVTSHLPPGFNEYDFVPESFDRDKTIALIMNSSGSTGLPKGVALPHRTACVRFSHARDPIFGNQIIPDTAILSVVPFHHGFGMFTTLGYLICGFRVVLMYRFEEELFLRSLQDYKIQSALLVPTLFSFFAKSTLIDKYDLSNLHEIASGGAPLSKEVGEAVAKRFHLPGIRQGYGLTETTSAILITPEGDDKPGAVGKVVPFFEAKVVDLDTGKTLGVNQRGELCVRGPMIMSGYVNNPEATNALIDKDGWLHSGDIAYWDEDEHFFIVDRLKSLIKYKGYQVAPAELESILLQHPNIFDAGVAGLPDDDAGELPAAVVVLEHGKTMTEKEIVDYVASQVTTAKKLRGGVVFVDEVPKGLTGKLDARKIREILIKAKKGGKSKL
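Purified P. pyralis luciferase (10nM final) in 50mM Tris acetate pH 7.5, 10mM Mg acetate, 0.01% Tween-20, 0.05% BSA with 10uM D-luciferin and 10uM ATP. Compounds titrated qHTS. Luminescence imaged on CCD.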
FLuc SDR no ATP: firefly luciferase binding stabilization, ATP absent; 7.8% of 1,300 active; Purified FLuc-C-HiBiT, Nano-Glo HiBiT luminescence, no ATP; shares compounds with FLuc inh-1; Potency, µM (titrated, usually from 32.7 µM), for inactives: top-dose activation (signal gain), usual class: activators; AID 1963318; further: nearly all actives have a fitted effect of over 55% in size
FLuc SDR ATP: binders stabilizing firefly luciferase, plus ATP | shares compounds with FLuc inh-1 | purified FLuc-C-HiBiT + ATP, HiBiT complementation luminescence | Potency, µM (highest dose often 32.7 µM), inactives show top-dose activation (gain of signal), hits mostly activators | 8.7% of 1,300 active;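 further: signal reports ligand binding via conformational change of the enzyme rather than luciferase catalysis; % of control where 0% means no effect; nearly all actives have a fitted effect of over 55% in size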
FLuc inh-2: firefly luciferase enzyme inhibition; shares compounds with FLuc inh-1; purified FLuc-C-HiBiT enzyme, luciferin luminescence; Potency, µM (doses to about 32.7 µM), for inactives: top-dose activity change, negative = inhibition, usual class: inhibitors; 42% of 1,300 active; AID 1963320; further: on the % scale 0 is the no-effect control and ±100 the full control effect; nearly all actives have a fitted effect of over 70% in size
Numbers without * were called inactive; i = inactive; ? = inconclusive; · = no result shown; [ ] = another dose, or the depositor's remark. Shown are actives, neighbours in structure and some others; about 10% of the full set was active somewhere. Unless noted, the call rests on the fitted dose curve; in most records, active means well fitted curve in the direction sought with a large enough effect; inconclusive means small, poorly fitted or top-dose-only effect, or another doubt; inactive means no such curve, though single readings can be large; an effect the other way counts as inactive or inconclusive. Potency means the concentration at half of the fitted maximal effect.

SMILES	hNpr1 antagonist	HEK cytotox	GPT2 inhibitor	3T3 cytotox	FLuc inh-1	FLuc SDR no ATP	FLuc SDR ATP	FLuc inh-2
CCC(=O)Nc1cc(-c2nc3ccccc3s2)c(Cl)cc1Cl	·	·	·	·	·	17%	11%	-5%
Cc1cccc(OCCc2noc(C3CN(C(=O)Nc4ccc5c(c4)OCCO5)C3)n2)c1	?	?	1%	?	3.5µM*	?	20%	7µM*
CCc1ccc(C2=CC(c3cccc(C)c3)n3c(nc4ccccc43)N2)cc1 (stereo not given)	·	·	·	·	·	11µM*	?	0.88µM*
CC(C)c1ccc(C2=CC(c3ccc(C(C)C)cc3)n3nnnc3N2)cc1 (stereo not given)	·	·	·	·	·	11%	10%	0%
O=c1oc2c(CN3CCCC3)c(O)ccc2cc1-c1ccccc1	·	·	·	·	·	13%	12%	-4%
COC(=O)N(C)C1CCCc2ccccc21 (stereo not given)	2%[70.6 µM]	?	?	-34%[174 µM]	i	·	·	·
CCn1ccnc1CN(C)Cc1cn(-c2ccccc2C)nc1-c1ccc(OC)c(F)c1	1%	?	?	?	i	·	·	·
Cc1nnc(SCc2ccccc2)c2cc3sccc3n12	·	·	·	·	·	16%	10%	?
Cc1ccc(Nc2ccnc(N3CCC(C(=O)NCc4ccc(F)cc4)CC3)n2)cc1	·	?	i	?	·	·	·	·
CN(C)c1cccc(C(=O)Nc2ccc3c(N4CCOCC4)ncnc3c2)c1	-14%	?	-10%	-66%	13µM*	27%	?	?
COc1ccc(-c2cc(N3CCCC(NC(=O)c4ccc5c(c4)OCO5)C3)n[nH]2)cc1 (stereo not given)	-20%	?	?	?	11µM*	24%	15%	?
Cc1c(C(=O)Nc2ccc(C(=O)O)cc2)nnn1-c1ccccc1	·	·	·	·	·	7µM*	0.078µM*	0.078µM*
CC(Cn1cccn1)Nc1ccc(-c2nc(-c3ccccc3F)no2)cn1 (stereo not given)	?	45µM*	-6%	?	3.5µM*	15%	?	9.9µM*
Cc1cc2c(c(-c3nc4ccccc4s3)c1)OC(CNC(=O)CCc1cccnc1)C2 (stereo not given)	·	·	·	·	·	14%	9%	?
Cc1c(C(=O)Nc2cccc(-c3nc4ccccc4s3)c2)oc2ccc(F)cc12	·	·	·	·	·	12%	8%	-14%
CC(=O)NCCC1CCN(C(=O)Nc2ccc(C)cc2)CC1	-21%	10%	-13%	3%	8.9µM*	?	?	?
COc1cccc(CNc2nc3ccccc3c3nc(-c4cccc(C)c4)nn23)c1	·	·	·	·	·	19%	13%	?
COc1ccc(C(=O)Nc2cc(-c3nc4ccccc4s3)ccc2OC)cc1	·	·	·	·	·	13%	10%	?
COc1ccc(-n2cc(-c3ccnc(NCCC4CCCN4C)n3)cn2)cc1 (stereo not given)	0%	?	-6%	?	?	·	·	·
CC1(Cc2ccc3c(c2)OCO3)CCCN(C(=O)c2ccc3ncsc3c2)C1 (stereo not given)	-23%	45µM*	i	-19%	7.9µM*	?	18%	?
O=C(Nc1cccc(-c2ccc(N3CCOCC3)nn2)c1)Nc1cc(F)ccc1F	10µM*	79µM*	-2%	?	0.89µM*	?	?	2.5µM*
COC1CCN(C(=O)c2cnc3c(c2)N(C(=O)Cc2cn(C)c4ccccc24)CCC3)CC1	-2%	3%	0%	?	i	·	·	·
COc1ccc(-c2cc(N3CCCC(NC(=O)c4cccs4)C3)n[nH]2)cc1 (stereo not given)	-18%	?	?	?	14µM*	21%	13%	?
O=C(COc1ccccc1)NC1CCCc2c1[nH]c1ccccc21 (stereo not given)	-4%	?	-13%	?	i	·	·	·
COc1ccc(-c2cccc(C(=O)NCC(C)C)c2)nn1	·	-23%[172 µM]	·	?	·	·	·	·
SMILES	hNpr1 antagonist	HEK cytotox	GPT2 inhibitor	3T3 cytotox	FLuc inh-1	FLuc SDR no ATP	FLuc SDR ATP	FLuc inh-2
Cc1ccc(C2Cn3nnc(C(=O)N4CCC(C(=O)Nc5ccccc5)CC4)c3CO2)cc1 (stereo not given)	-3%	12%	i	5%	13µM*	13%	?	?
O=C1CC2(CCN(C(=O)C3CCCN(C(=O)c4ccccc4Cl)C3)CC2)Oc2ccccc2N1 (stereo not given)	·	-14%	3%	-22%	·	·	·	·
O=C(NCc1ccc(Cl)cc1)c1cc2n(n1)CC(c1ccc3c(c1)OCO3)OC2 (stereo not given)	-27%	?	-16%	?	i	·	·	·
COc1ccc(C)cc1NC(=O)c1ccc2c(Cl)c3c(nc2c1)CCC3	·	·	·	·	·	23%	16%	?
O=C1CC(c2ccccc2)N(C(=O)CNC(=O)Nc2ccc3c(c2)OCCO3)CCCCCN1 (stereo not given)	-2%	-2%	3%	-2%	10µM*	15%	14%	?
COc1cccc(-c2cn3cc(C(=O)NCc4ccccc4)nc3s2)c1	·	?	i	?	·	·	·	·
CCOc1ccc(-c2cc(CCCC(=O)NCCc3ccc(SC)cc3)no2)cc1	·	·	·	·	·	15%	?	3.1µM*
COCCNc1nccc(C2(c3ccccc3Cl)CCNCC2)n1	2%	?	-5%[11.5 µM]	-20%	i	·	·	·
Fc1ccc(-c2cn3cc(Cc4ccccc4Cl)sc3n2)cc1	·	·	·	·	·	?	?	0.99µM*
O=C(Nc1ccccc1)C1CCN(C(=O)N2CC3CC(C2)[C@H]2CCCC(=O)N2C3)CC1 (stereo not given in full)	-5%	-3%	i	-6%	i	11%	8%	5%
c1ccc(CCCc2noc(-c3ccc(NCc4ccccn4)nc3)n2)cc1	?	?	5%[11.5 µM]	-18%	13µM*	10%	8%	-10%
O=C(CSc1nccn1Cc1ccco1)Nc1ccc(OC(F)(F)F)cc1	·	·	·	·	·	13%	11%	?
